# Bioassay records (PubChem BioAssay)
# A selection: hits, their analogues and other compounds. The true share with any hit is near 6.9%.
# Cy5 interf NS3h: enhances or quenches Cy5 fluorescence in NS3h assay; Cy5-dT15 DNA with NS3h, fluorescence interference; actives lie on both sides; signal over control mean, under 1 quenches; actives 6% (n = 16,000); AID 720488; fluorescence interference ratio at 100 µM;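 active means compound fluorescence over control fluorescence at most 0.8, a quencher, or at least a set upper limit, an enhancer; inactive means ratio between 0.8 and the set upper limit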
# NS3h inh CB: blocks HCV NS3 helicase binding to DNA; inhibition, % at 100 µM; NS3h Cy5-dT15 DNA binding, fluorescence polarization; actives 1.6% (n = 16,000);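 active means inhibition above the average over every tested compound plus 3 SD, cut at about 40% in these data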
# * hit, by the source's call.
SMILES,Cy5 interf NS3h,NS3h inh CB
CCN(CC)CCN1C(=O)C(O)=C(C(=O)/C=C/c2ccccc2)C1c1ccc(Br)cc1 (stereo not drawn),1.1,8
CC1=NN(c2ccc(C)c(C)c2)C(=O)/C1=C/c1ccc([N+](=O)[O-])o1,0.68*,20
COc1cc(/C=C2/C(=O)NC(=O)N(c3cc(C)cc(C)c3)C2=O)cc(Br)c1OC,1.1,12
COc1ccc(NC(=O)CSC(N)=O)c(OC)c1,1,-11
O=C(CN1C(=O)/C(=C/c2cccc(Br)c2)SC1=S)Nc1ccccn1,0.97,10
O=C(O)c1cnn2c1NC(c1ccc(Br)cc1)CC2C(F)(F)F (stereo not drawn),0.79*,-12
COc1cc(NC(=O)c2cccc(F)c2)c(OC)cc1NC(C)=O,1.1,3
CC(=O)C(C(=O)c1ccccc1)C1(O)C(=O)Nc2ccccc21 (stereo not drawn),0.79*,-3
CN1C(=O)/C(=C\c2ccc(OC(=O)c3ccc(Cl)cc3)cc2)SC1=S,1,-10
CCOc1cc(/C=c2/sc3nc4ccccc4n3c2=O)ccc1OS(=O)(=O)c1ccc(C)cc1,0.97,-2
O=C1CSC2(N1)C1CC3CC(C1)CC2C3 (stereo not drawn),1.2*,-1
CCOC(=O)Cc1csc(NC(=O)COc2ccc(-c3ccccc3)cc2)n1,0.78*,13
COc1ccc(C(=O)/C=C/Nc2ccc(Cl)cc2[N+](=O)[O-])cc1OC,0.22*,0
O=[N+]([O-])c1ccc(-c2ccco2)c(Cl)c1,1.1,0
CCN1C(=O)/C(=C\c2cc(OC)ccc2OC)SC1=S,0.76*,9
O=C(Nc1ccc2nn(-c3ccccc3)nc2c1)c1cccc(F)c1,0.94,-20
Nc1ccc(NC(=O)c2ccc(Cl)cc2Cl)c(Cl)c1,0.63*,4
Cc1c(Br)c([N+](=O)[O-])nn1CC(=O)N1CCc2ccccc2C1,0.56*,12
CC1(C)CC(=O)C2=C(C1)c1c(ccc3ccccc13)NC2c1ccccc1F (stereo not drawn),0.75*,21
COc1ccccc1N(CC(=O)Nc1cccc(Br)c1)S(=O)(=O)c1ccccc1,1.1,15
Nc1nc(O/N=C\c2ccc([N+](=O)[O-])cc2)nc(N2CCOCC2)n1,0.99,-1
O=C(CSc1ccccn1)OCC(=O)c1ccc(Br)cc1,0.64*,4
Cc1nnc(NC(=O)c2ccc(Oc3ccccc3)cc2)s1,1.1,5
O=C(N/N=C\c1cccc(Br)c1)C(Oc1ccccc1)Oc1ccccc1,0.78*,9
COc1ccc(NC(=O)CN(c2cccc([N+](=O)[O-])c2)S(=O)(=O)c2ccccc2)cc1,1,-2
SMILES,Cy5 interf NS3h,NS3h inh CB
O=C1N=c2ccccc2=C1c1sc(=S)n(-c2ccc(F)cc2)c1O,0.99,-5
Cc1ccc(NC(=O)CN(c2ccc(Cl)cc2)S(C)(=O)=O)c(C)c1,1.1,23
O=C(c1ccccc1)N1CCN=C1c1ccccc1,0.88,-8
O=C(c1ccccc1Br)N1N=C(c2ccccc2)CC1(O)C(F)(F)F (stereo not drawn),0.79*,5
O=C(NCCCN1CCOCC1)c1cccc(Cl)c1,0.75*,10
CCN(CC)C(=O)c1cccc(-c2ccc(OC(C)=O)cc2)c1,0.97,5
CC(O)c1cccc(NC(=O)c2cnn3c2NC(c2ccco2)CC3C(F)(F)F)c1 (stereo not drawn),0.49*,17
COc1ccc(N2C(=O)C=C(Nc3ccccc3)C2=O)cc1,0.87,15
COc1ccc(C(=O)CC(c2ccc(C(C)C)cc2)S(=O)(=O)c2ccc(C)cc2)cc1 (stereo not drawn),0.73*,18
COc1ccc(-c2nnc(Nc3ccc4c(c3)nc(C)n4C)c3ccccc23)cc1,0.93,5
O=C(CSc1nnc(SCC(=O)c2ccc(F)cc2)n1-c1ccccc1)c1ccc(F)cc1,0.92,8
COc1ccc(O)c(-c2cc(-c3ccccc3C)[nH]n2)c1,0.9,26
Cc1cc(Cl)ccc1OCC(=O)Nc1ccc(F)c([N+](=O)[O-])c1,0.91,11
COc1cc(/C=C2\NC(=S)NC2=O)ccc1OC(=O)C12CC3CC(CC(C3)C1)C2,0.68*,7
COC(=O)CN(c1cc(OC)ccc1OC)S(C)(=O)=O,1.2,1
COC(=O)C1=C(C(=O)OC)SC(=C2C(=S)C(C)(C)N(C(=O)c3cccc([N+](=O)[O-])c3)c3ccc(OC)cc32)S1,0.53*,16
COc1ccc(OC)c(C2NC(=S)NC(C)=C2C(=O)Nc2ccc(C)c(Cl)c2)c1 (stereo not drawn),1,1
Cc1ccnc(NS(=O)(=O)c2ccc(N3C(=O)c4ccc(C(=O)O)cc4C3=O)cc2)n1,1,-15
CCCCOc1cccc(C(=O)Nc2ccc(-c3nc4ccccc4s3)c(O)c2)c1,1.2,12
COc1ccccc1C=C1C(=O)c2ccccc2C1=O,0.99,26
Cc1cc(C)nc(NC(N)=NC(C)(C)C)n1,0.98,2
COc1ccc(C2CC(C(F)(F)F)n3ncc(C(=O)Nc4cc(Cl)ccc4O)c3N2)cc1OC (stereo not drawn),0.99,6
O=C(NCc1ccc2c(c1)OCO2)c1ccco1,0.74*,15
CCOC(=O)c1sc(NC(=O)c2ccc(S(=O)(=O)N3CCOCC3)cc2)c(C(=O)OCC)c1C,0.97,10
C=CCN1C(=O)/C(=C\c2cc(Br)c(OCc3ccc(F)cc3)c(OC)c2)SC1=S,1.2,-9
SMILES,Cy5 interf NS3h,NS3h inh CB
COc1ccc(OC)c(C(=O)c2c(C)oc3ccc(O)cc23)c1,0.97,10
O=c1[nH]c(=O)n(Cc2ccc(F)cc2)c(O)c1C=C1C=Nc2ccccc21,0.8*,-44
CN1C(=O)C(=O)c2cc(Br)ccc21,0.74*,10
O=c1[nH]c(=O)n(-c2ccc(Br)cc2)c(O)c1C=C1C=CC=N1,0.83,-2
COCCCNC(=O)C(=O)Nc1ccc(OC)c(Cl)c1,1.1,-9
CCN1C(=O)/C(=C\c2cc(Br)ccc2OCc2ccccc2)SC1=S,1.1,0
CCOc1c(Br)cc(/C=C(\C#N)c2nn(-c3ccccc3)c(N)c2C#N)cc1OC,0.98,4
COc1cc(C2C3=C(CC(C)(C)CC3=O)OC3=C2C(=O)CC(C)(C)C3)ccc1Oc1nc2c(c(=O)n(C)c(=O)n2C)n1C,1,11
CCOc1ccc(NC(=O)CSc2nnc(-c3ccc(OC)cc3)o2)cc1,0.74*,20
O=C1N=C2N(CCN3CCOCC3)c3ccccc3N2/C1=C\c1ccc([N+](=O)[O-])s1,1,6
N#Cc1c(C(F)(F)F)cc(-c2cccs2)nc1SCc1ccc(Cl)cc1,1.1,7
CCCC(=O)N1CCN(c2ccc(C(=O)c3ccc(C)c(C)c3)cc2F)CC1,1,-4
O=C(c1ccccc1Br)N1CCN(c2c(Cl)cccc2[N+](=O)[O-])CC1,0.9,15
COc1c(Br)cc(Br)cc1/C=N\NC(=O)CNC(=O)c1cccc(F)c1,0.96,5
COc1ccc(-c2c(-c3ccc(Cl)cc3)nn(-c3ccccc3)c2N)cc1OC,0.9,19
c1ccc(Nc2nnc(CSc3nc4ccccc4s3)s2)cc1,1.1,12
COc1cccc(NC(=O)CN(c2ccc(C)cc2)S(C)(=O)=O)c1,0.99,6
Cc1cc(Nc2cccc(O)c2)n2ncnc2n1,0.69*,9
CCC(=O)Oc1ccc2c3c(c(=O)oc2c1C)CCC3,0.97,10
CCN1C(=O)/C(=C\c2ccc(OCc3cccc4ccccc34)cc2)SC1=S,1,29
CC(=O)CC(=O)Nc1ccc(Cl)cc1Cl,1,0
COc1ccc(NC(=O)/C(C#N)=C/c2cn(Cc3ccc(F)cc3)c3ccccc23)cc1,1,7
